# A number with no mark means an inactive call.
# Experiment: S. cerevisiae growth modulation with rapamycin, primary screen, strain BY4716, OD600, 96 h (AID 1091); note: test concentration not given here
# Settings: higher = more signal, called active from +8 up or from −8 down
row,SMILES,z-score
1,COc1ccc(C#Cc2ccc3c(c2)[C@]2(C(=O)N3)[C@H](C(=O)O)[C@H]3C(=O)O[C@H](c4ccccc4)[C@H](c4ccccc4)N3[C@@H]2c2ccc(O)cc2)cc1,0.0118
2,CCC#CCN(Cc1ccccc1Br)[C@H](/C=C/C1CC1)[C@@H](O)Cc1ccccc1,-1.72
3,COC(=O)[C@@]1(Cc2ccccc2)[C@H]2c3cc(C(=O)N(C)C)n(Cc4ccc(C)o4)c3C[C@H]2CN1C(=O)c1ccccc1,0.982
4,CC(C)NC(=O)[C@@]1(C)c2ccccc2C(=O)N(Cc2ccc(OC(F)(F)F)cc2)[C@H]1c1ccc(CO)cc1,-1.38
5,COc1ccc([Si](C)(C)[C@@H]2[C@@H](CC(=O)N3CCC[C@H]3CO)O[C@]3(C(=O)N(Cc4cccc(N5C(=O)COc6ccccc65)c4)c4ccccc43)[C@H]2C)cc1,-0.278
6,CCCC[C@@H](O)C1=C(COC)C[C@H]2C(=O)N(C)C(=O)[C@H]2[C@H]1CO,-1.21
7,COc1ccc([Si](C)(C)[C@@H]2[C@@H](CC(=O)N(CCO)Cc3ccccc3)O[C@]3(C(=O)N(Cc4cccc(N5CCCCC5=O)c4)c4ccccc43)[C@H]2C)cc1,3.5
8,COc1ccc(CCNC(=O)[C@@]2(Sc3ccc(C)cc3)CC(=O)N(Cc3ccccc3C(F)(F)F)[C@@H]2c2ccc(CO)cc2I)cc1,1.22
9,[N-]=[N+]=Nc1ccccc1[C@@H]1OC(c2ccc(OCCCO)cc2)=N[C@]1(Cc1ccccc1)C(=O)N1CCCCC1,1.49
10,Cc1ccc(S[C@]2(C(=O)NCc3ccccc3)CC(=O)N(C3CCCCC3)[C@@H]2c2ccc(CO)cc2I)cc1,0.861
11,COc1ccc([Si](C)(C)[C@H]2[C@H](CC(=O)N(CCO)Cc3ccccc3)O[C@@]3(C(=O)N(C)c4c(Br)cc(C)cc43)[C@@H]2C)cc1,1.93
12,[N-]=[N+]=Nc1ccccc1[C@@H]1OC(c2ccc(OCCCO)cc2)=N[C@]1(Cc1ccccc1)C(=O)O,1.82
13,CCCC1(C(=O)OC)C=C2C(=C(C)C(=O)C2C)CN1 (stereo not given),0.578
14,COCC(=C=CC[C@H](O)c1ccccc1OCCO)C[C@H](O)c1ccccn1,-0.505
15,Oc1ccc2cc[n+](Cc3cc4c(cc3Br)OCO4)cc2c1,0.645
16,CC(C)[Si]1(C(C)C)OCc2cc(C3CC3)nc(-c3ccc(Oc4ccccc4)cc3)c21,2.1
17,[N-]=[N+]=Nc1ccccc1C[C@]1(C(=O)N2CCOCC2)COC(c2ccc(OCCCO)cc2)=N1,-2.08
18,[N-]=[N+]=Nc1ccccc1C[C@@]1(C(=O)NCCN2CCOCC2)N=C(c2ccc(OCCCO)cc2)O[C@@H]1c1ccccc1N=[N+]=[N-],-0.321
19,CCCCC(CC)C(O)C1C=CC2C(=O)N(C)C(=O)C2N1Nc1ccccc1 (stereo not given),0.695
20,O=C1N(CCS(=O)(=O)c2ccccc2)c2ccccc2[C@H]2OC(c3ccc(OCCCO)cc3)=N[C@@]12Cc1ccccc1,5.03
21,COc1ccc(C#Cc2ccc3c(c2)[C@]2(C(=O)N3)[C@H](c3ccc(O)cc3)N3[C@H](c4ccccc4)[C@H](c4ccccc4)OC(=O)[C@H]3[C@@H]2C(=O)Nc2nc3ccccc3s2)cc1,-0.221
22,CCOc1cc(C(O)C2C=CC3C(=O)NC(=O)C3N2Nc2ccc(Cl)cc2Cl)ccc1O (stereo not given),0.339
23,Cc1ccc(S[C@]2(C(=O)NCC(F)(F)F)CC(=O)N(Cc3cc(C(F)(F)F)cc(C(F)(F)F)c3)[C@@H]2c2ccc(CO)cc2I)cc1,-0.857
24,C=CCC(OC(C)=O)[C@@H]1[C@@H](N(Cc2cc3ccccc3o2)C(=O)Cc2ccc(F)cc2)c2cc(OCCCO)ccc2N1C(=O)Cc1ccc2ccccc2c1 (stereo not given in full),-0.36
25,CO[C@H]1O[C@H](CO)[C@@H](OC(=O)Nc2ccccc2)[C@H](OC(=O)c2cc3ccccc3[nH]2)[C@H]1OC(=O)c1cc2ccccc2[nH]1,0.216

# Source: PubChem BioAssay
